Data: PubChem BioAssay AID1851 (National Center for Advancing Translational Sciences (NCATS), 2009)
Screen size: about 16,000 compounds; about 5,800 (36%) were called active. Inconclusive results (about 23%) are left out. The list shows a part of the results. Values without a mark were called inactive. Calls come from the whole dose curve; as a rule, active = well fitted curve in the direction sought with a large enough effect; inconclusive = small, poorly fitted or top-dose-only effect, or effect the other way; inactive = no such curve, though single readings can be large or run the other way.
% is set by controls: 0 for no effect and ±100 for the full control effect.

Each compound was assayed against Cytochrome P450 2C19 (Homo sapiens) (UniProt P33261) (assay: Cytochrome panel assay with activity outcomes). Details: recombinant CYP, pro-luciferin dealkylation, luminescence, p450-cyp2c19; series mostly up to 57.1 µM; activity, negative = inhibition: at the top concentration.
Chain of Cytochrome P450 2C19 (Homo sapiens) (P33261 whole entry, looked up): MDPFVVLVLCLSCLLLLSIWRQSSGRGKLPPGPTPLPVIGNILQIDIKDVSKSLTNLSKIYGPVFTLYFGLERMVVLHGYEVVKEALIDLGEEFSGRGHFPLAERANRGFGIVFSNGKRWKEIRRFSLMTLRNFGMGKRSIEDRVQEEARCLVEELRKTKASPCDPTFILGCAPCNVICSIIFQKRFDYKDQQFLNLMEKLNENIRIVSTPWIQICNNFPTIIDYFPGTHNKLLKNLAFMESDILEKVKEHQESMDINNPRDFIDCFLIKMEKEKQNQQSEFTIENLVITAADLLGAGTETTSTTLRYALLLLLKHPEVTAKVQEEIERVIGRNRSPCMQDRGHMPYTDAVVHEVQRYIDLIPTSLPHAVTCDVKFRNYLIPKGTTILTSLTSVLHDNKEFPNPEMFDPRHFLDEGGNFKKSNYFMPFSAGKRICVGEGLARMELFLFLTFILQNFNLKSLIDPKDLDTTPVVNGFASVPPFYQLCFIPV
O=C(NCc1ccccc1)c1onc(CSc2ccc(F)cc2)c1C(=O)NCCCN1CCOCC1 was tested, and the AC50 was 12.6 µM (active). In the case of CCCCCCCOC1(c2ccccc2)OC(=O)c2ccccc21 (stereo not drawn), the AC50 is reported as 3.55 µM (active). In the case of CC(C)(CO)Cc1cc(C(C)(C)C)c(O)c(C(C)(C)C)c1, the AC50 is reported as 25.1 µM (active). CNC(=O)[C@H](C)[C@H]1C[C@]1(C)[C@H](NC(=O)OCc1ccccc1)c1ccccc1 was tested, and the AC50 was 1 µM (active). With O=C(O)[C@@H](S)[C@H](S)C(=O)O the “activity, negative = inhibition” value was -39.9% [at 11.4 µM]. CC[C@H](Cc1c(I)cc(I)c(N)c1I)C(=O)O gave an activity, negative = inhibition of -35.8% [at 25.6 µM]. Fc1ccccc1OCCCCSc1ncccn1 was tested, and the AC50 was 3.98 µM (active). CC1(C)OC(C(N)=O)C(C(N)=O)O1 (stereo not drawn) was tested, and the “activity, negative = inhibition” value was -17.1%. In the case of CC(C)OC(=O)c1cc2c(ccn2C)n1CC(=O)N1CCC(Cc2ccccc2)CC1, the AC50 is reported as 14.1 µM (active). With COc1ccccc1C(=O)O/N=C1/CCCc2c1ccc(OC)c2[N+](=O)[O-] the AC50 was 0.631 µM (active). In the case of CCOC(=O)C1=C(C)NC2(O)c3ccccc3C(=O)C12O (stereo not drawn), the “activity, negative = inhibition” value is reported as -23.4%. With COC(=O)[C@@H]1CC[C@H](C)[C@@H](c2ccc(C)cc2)N1C(=O)c1ccc(/C=N\O[C@@H](C)CN2CCCc3nc(C)c(C)cc32)cc1 the activity, negative = inhibition was 24.5% [at 11.4 µM]. With COc1ccc(Oc2ncc3nc(C)c(=O)n(C)c3n2)cc1 the “activity, negative = inhibition” value was -36%. Clc1ccccc1-c1nccc(NCCN2CCOCC2)n1 was tested, and the AC50 was 5.01 µM (active). For O=S(=O)(N/N=C/c1ccc2c(c1)OCCO2)c1ccc(Cl)cc1, the AC50 was 2.82 µM (active). In the case of CCCNS(=O)(=O)c1ccc(OCC(=O)OC)cc1, the AC50 is reported as 10 µM (active). COc1cccc(=O)c2c(C)n(-c3cc(C)cc(C)c3)c(C)c12 was tested, and the AC50 was 1 µM (active). In the case of N[C@H](CCCP(=O)(O)O)C(=O)O, the “activity, negative = inhibition” value is reported as -15%. CC1=NN(c2ccc(C)cc2C)C(=O)C1C(c1ccccc1)C1C(=O)N(c2ccc(C)cc2C)N=C1C (stereo not drawn) was tested, and the AC50 was 4.47 µM (active). With CCNC(=O)c1c(NC(C)=O)sc2c1CCCC2 the “activity, negative = inhibition” value was -12.1%. In the case of Cc1ccccc1N1C(=O)c2cc(S(N)(=O)=O)c(Cl)cc2N[C@H]1C, the activity, negative = inhibition is reported as 5.2% [at 25.6 µM]. In the case of O=C1c2ccccc2C(=O)c2c(NC3CCCCC3)ccc(Nc3ccc(S(=O)(=O)O)cc3)c21, the AC50 is reported as 3.98 µM (active). COc1ccc([C@H](O)c2ccccn2)cc1 showed an activity, negative = inhibition of -15.9% [at 11.4 µM]. For CCN(CC)c1ccc(C(=O)OCc2cc(=O)oc3cc(O)ccc23)cc1, the AC50 was 0.355 µM (active). In the case of O=[N+]([O-])c1ccc(CSCc2ccc(Cl)cc2)cc1, the AC50 is reported as 0.398 µM (active). With Cc1cccc(C(=O)O)c1C[C@H]1NCC[C@H]2c3ccccc3N[C@@H]12 the “activity, negative = inhibition” value was 3.69% [at 11.4 µM]. CN(Cc1ccco1)c1ncncc1-c1ccccc1Cl was tested, and the AC50 was 0.794 µM (active). For CCOc1ccc(Cc2nccc3cc(OCC)c(OCC)cc23)cc1OCC, the activity, negative = inhibition was 8.39% [at 25.6 µM]. For CC[C@H](CO)NCCN[C@@H](CC)CO, the activity, negative = inhibition was 22.2% [at 25.6 µM]. CCOC(=O)[C@]1(CC(=O)O)CCCC1=O gave an activity, negative = inhibition of 5.42% [at 11.4 µM]. Compound CNC(=O)c1c(I)c(C(=O)NCC(=O)Nc2c(I)c(C(=O)O)c(I)c(C(=O)NCCO)c2I)c(I)c(N(C)C(C)=O)c1I has an activity, negative = inhibition of -35.8% [at 25.6 µM]. For Cc1c(C(=O)NN2CCN(C)CC2)cccc1[N+](=O)[O-], the “activity, negative = inhibition” value was 12.7%. Cc1noc(NC(=O)Nc2ccccc2F)c1C#N was tested, and the activity, negative = inhibition was -17.8% [at 11.4 µM]. For O=C(Cc1ccccc1)Nc1nc2ccc(Cl)cc2c2nc(-c3ccco3)nn12, the AC50 was 1.58 µM (active). For CCOC(=O)NCN1C(=O)C2C3C=CC(C3)C2C1=O (stereo not drawn), the AC50 was 28.2 µM (active). With CCCCOC(=O)c1cc2c(cn1)[nH]c1ccccc12 the AC50 was 5.01 µM (active). C/C(CC(=O)NC1CCCC1)=N\NC(=O)Cc1cccs1 was tested, and the “activity, negative = inhibition” value was -1.91%. In the case of O=C(NCc1ccco1)C(c1ccccc1)N(C(=O)Cc1cccs1)c1ccccc1F (stereo not drawn), the AC50 is reported as 3.16 µM (active). With COc1ccc2c3c(ccc2c1)N[C@H](C(=O)O)CC3 the activity, negative = inhibition was 3.64% [at 11.4 µM]. O=[N+]([O-])c1cccc(-c2nc(-c3ccccc3)c(-c3cccs3)[nH]2)c1 was tested, and the AC50 was 2.51 µM (active). c1ccc(CCN2CCN=C2Cc2ccccc2)cc1 was tested, and the activity, negative = inhibition was 7.77% [at 11.4 µM]. CC(C)(CC(=O)Nc1ccccc1)C(=O)O was tested, and the activity, negative = inhibition was 43% [at 11.4 µM]. With O=C(NC1(C(F)(F)F)NC(=O)N(Cc2cccnc2)C1=O)c1ccccc1 (stereo not drawn) the AC50 was 15.8 µM (active). Work on O=C(O)c1nnsc1COCc1ccccc1 yielded an activity, negative = inhibition of 2.27% [at 11.4 µM]. For CCOC(=O)c1cnc2c(cnn2CC)c1NN=C(C)C, the “activity, negative = inhibition” value was -4.89%. With CC(=O)N1CCC2(CC1)CN(C(c1ccccc1)c1ccccc1)C2 the “activity, negative = inhibition” value was 16.5%. In the case of O=c1c(-c2nnc(SCc3ccc(Cl)cc3Cl)o2)cccn1Cc1ccccc1, the AC50 is reported as 1.26 µM (active). With COc1ccc2nc(NC(=O)C3CCN(S(=O)(=O)c4cccc5nsnc45)CC3)sc2c1 the AC50 was 1.41 µM (active).
